This is a sample that favours compounds with a hit; in the whole collection about 4.7% have one here.
D1 antagonist – human D1 dopamine receptor antagonism; P21728; HEK293 TREx D1 cells, calcium flux, dopamine EC80; active compounds read low; activity change, negative = inhibition, % at 10 µM; hit rate 3.2% among 360,000; AID 504652; in the data active = activity change below about -30%; also: % is scaled to controls: 0 for no effect and ±100 for the full control effect
Target sequence (P21728 whole entry, looked up): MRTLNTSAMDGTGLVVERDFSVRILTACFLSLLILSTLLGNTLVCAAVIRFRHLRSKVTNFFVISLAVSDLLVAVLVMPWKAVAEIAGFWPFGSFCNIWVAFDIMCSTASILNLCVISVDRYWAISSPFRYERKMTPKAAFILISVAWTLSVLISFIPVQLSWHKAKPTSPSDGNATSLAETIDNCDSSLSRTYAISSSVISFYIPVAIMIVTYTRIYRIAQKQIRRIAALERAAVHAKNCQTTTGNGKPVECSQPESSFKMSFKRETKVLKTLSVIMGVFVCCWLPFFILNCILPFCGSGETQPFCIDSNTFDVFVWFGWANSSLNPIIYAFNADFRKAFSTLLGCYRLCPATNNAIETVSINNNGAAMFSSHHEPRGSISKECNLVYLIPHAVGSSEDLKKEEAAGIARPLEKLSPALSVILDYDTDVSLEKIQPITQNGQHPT
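Compound effects on dopamine-evoked calcium signalling were measured in tetracycline-induced HEK293 Trex D1 cells. Dopamine at EC80 followed a 180 s compound pre-read, and fluorescence was tracked kinetically for 180 s more.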
TRHR PAM – allosterically enhances the human TRH receptor; P34981; TRHR cells, fluo-8 calcium fluorescence, EC20 TRH enhancement; enhancement, % at 2 µM; hit rate 0.66% among 360,000; AID 493056; in the data active = enhancement above about 30%; also: 0% is about no effect
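TRHR-expressing cells loaded with fluo-8 calcium dye were read kinetically (ex 480/em 530) during compound addition, then stimulated with an EC20 of TRH (10 nM final). Enhancement of the Gq-mediated intracellular calcium response was scored.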
D1 ag – agonists of human D1 dopamine receptor. P21728. HEK293 T-REx D1 cells, calcium flux, agonist mode. activation, % at 2 µM. hit rate 1% among 360,000. AID 504660; also: 0% is about no effect
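Inducible HEK293 T-REx D1 cells, force-coupled to calcium signalling, were plated at 4000 cells/well with tetracycline and held overnight at 30 C. After no-wash calcium dye loading, compound-evoked calcium rise over 180 s flagged agonists.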
D1 potentiator – potentiators of human D1 dopamine receptor; hit rate 0.036% among 360,000; P21728; potentiation, % at 10 µM; HEK293 TREx D1 cells, calcium flux, dopamine EC20 potentiation; in the data active = potentiation above about 30%; also: 0% is about no effect
TRHR ag – agonists of human TRH receptor; activation, % at 2 µM; TRHR cells, calcium flux fluo-8, FDSS agonist mode; hit rate 0.18% among 360,000; P34981; AID 493084; also: 0% is about no effect
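TRHR-expressing cells loaded with fluo-8 calcium dye; 23 nL library compound pin-transferred, kinetic FDSS fluorescence (Ex 480/Em 530) recorded about 180 s for agonist-induced calcium release, before a 10 nM TRH EC20 addition for potentiator mode.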
* marks the source's active call; other numbers are inactive results. Rule as the data show it, unless noted: active = activation above about 30%; inactive = the rest.

SMILES	D1 antagonist	TRHR PAM	D1 ag	D1 potentiator	TRHR ag
COc1cc(C(=O)Nc2ccccc2SCc2cc(=O)n3nc(C)sc3n2)cc(OC)c1OC	-50.2*	-4.2	4.5	-5.3	-0.7
OCCCc1nc2n(n1)C(c1cccs1)C=C(c1ccc(Br)cc1)N2 (centres undefined)	3.9	-3.0	39.9*	4.3	44.8*
COc1cc2c(=O)n(Cc3ccccc3Cl)c(=O)n(CC(=O)Nc3ccccc3)c2cc1OC	-0.5	6.4	4.0	-2.1	1.8
CCCCCc1cc(=O)oc2c(C(CCN3CCN(c4ccccc4)CC3)c3ccc4c(c3)OCO4)c(OC)cc(OC)c12 (centres undefined)	-31.5*	23.3	2.0	-6.0	0.5
O=C(c1ccccc1)N(Cc1ccccc1)Cc1ccccc1	-12.7	-6.6	1.1	-9.4	0.6
COc1ccc(-c2nnc(SCC(=O)c3ccc(NC(C)=O)cc3)o2)cc1OC	10.4	-2.2	2.0	3.5	1.0
COc1ccc(-n2c(SCC(=O)c3ccc(Cl)cc3)nc3c([nH]c4ccccc43)c2=O)cc1	-11.0	1.8	0.6	-2.6	0.5
O=C(O)COc1ccc(/C=N/NC(=O)COc2nsnc2N2CCOCC2)cc1	-4.6	-2.6	3.4	-3.5	-2.2
CCOc1ccc(NC(=O)CCS(=O)(=O)c2ccc(Br)s2)cc1	1.3	-7.3	-0.4	2.8	-1.8
O=C(CSc1nc2cc(C(=O)NC3CCCC3)ccc2c(=O)n1CC1CCCO1)c1cccc(Cl)c1 (centres undefined)	-36.9*	-0.9	5.9	-3.8	0.4
O=C(O)CCN1C(=O)/C(=C/c2ccc(-c3nc4ccccc4s3)o2)SC1=S	98.1	6.5	28.5	4.9	1.2
CCN(CC)c1ccc2cc(-c3nnc(-c4ccccc4)o3)c(=O)oc2c1	-5.3	16.4	243.6*	6.5	223.7*
OCCNc1c2ccccc2nc2c(F)c(F)c(F)c(F)c12	8.0	-11.3	7.7	-4.4	9.8
CCC1(CC)NC(=O)N(CC(=O)OCC(=O)Nc2ncc(Cl)cc2Cl)C1=O	-64.3*	8.9	0.6	-15.7	-0.3
CCN(CC)c1ccc2cc(-c3nc(-c4ccc(Cl)cc4Cl)cs3)c(=O)oc2c1	22.3	0.4	118.8*	-2.2	22.3
CCN1C(=O)/C(=C\N2CCN(C(=O)c3ccco3)CC2)SC1=S	6.2	0.2	4.4	-1.4	1.2
O=C(Nc1ccccc1C(=O)OCc1cc(=O)n2nc(C3CC3)sc2n1)c1cccc(F)c1	-5.1	3.0	1.0	0.6	-0.1
CCc1nc(-c2ccc(C)c(S(=O)(=O)N3CCN(c4ccc(C(C)=O)cc4)CC3)c2)no1	3.2	13.7	3.9	1.7	0.3
CCn1c(CNC(=O)c2ccc(OC)cc2)nnc1SCC(=O)Nc1cccc(C)c1C	1.0	14.3	2.3	2.9	-0.3
Fc1ccc(Nc2c3c(nc4ccccc24)CCC3)cc1	-40.9*	2.2	13.7	-13.0	-0.4
COc1ccc(CC(=O)NCc2ccc3c(c2)CCN3C(=O)c2ccccc2)cc1OC	-5.2	1.1	-0.4	-3.9	-1.0
COC(=O)c1ccccc1NC(=O)C1CCN(C(=O)c2ccc(OC)cc2)CC1	-33.2*	-5.2	1.2	-13.2	-0.3
Cc1ccc(OCC(=O)Nc2cccc(C(=O)OCc3cc(=O)n4nc(C)sc4n3)c2)cc1	12.5	1.9	0.4	0.1	-0.3
CC(NCc1ccc(S(N)(=O)=O)cc1)C(=O)Nc1ccc([N+](=O)[O-])cc1Cl (centres undefined)	-30.1*	-14.6	3.2	-6.2	0.4
COc1ccc(C(=O)c2sc3nc(C)cc(-c4cccs4)c3c2N)cc1OC	30.8	-11.6	82.0*	-0.2	20.6
SMILES	D1 antagonist	TRHR PAM	D1 ag	D1 potentiator	TRHR ag
CCN1CCCC1CN=Cc1c(O)n(-c2ccccc2)c(=O)c2ccccc12 (centres undefined)	-78.0*	9.0	1.3	-7.8	-0.2
O=C(NCc1cccnc1)c1nc(-c2ccc(C(F)(F)F)cc2)no1	-39.7*	-1.0	14.2	-5.9	-0.2
CN(C)Cc1c(O)ccc2cc(-c3nc4ccccc4n3C)c(=O)oc12	2.8	40.0*	21.6	-3.0	23.1
OC1(c2ccc(OC(F)F)cc2)CSC(=Nc2cccnc2)N1C1CC1 (centres undefined)	-30.2*	0.0	9.5	-12.4	2.1
Cc1cccc(S(=O)(=O)N2CCN(S(=O)(=O)c3ccc4c(c3)OCCO4)CC2)c1	-3.7	2.3	5.2	1.8	1.1
COc1cc(CN2CCC(Oc3cc(C(=O)NC4CC4)ccc3OC)CC2)cc(OC)c1	-75.2*	-3.8	2.7	-7.8	0.3
O=C(Cn1cnc2ccccc2c1=O)c1ccc2ccccc2c1	-12.1	2.4	2.2	-9.6	-0.5
O=C(c1cc2sccc2n1Cc1ccccc1)N1CCCc2ccccc21	-13.7	-5.2	3.7	-0.6	0.4
O=C(CN1C(=O)CSc2ccc(S(=O)(=O)N3CCCC3)cc21)NCc1ccc(F)cc1Cl	-2.9	-4.0	-1.0	1.7	-0.9
Cc1cccc(C)c1OCC(=O)N=Nc1c(O)[nH]c2ccc(Br)cc12	15.0	3.4	1.1	-4.1	0.1
COc1ccc(NS(=O)(=O)c2ccc(N3CCCCS3(=O)=O)cc2)cc1Cl	-30.3*	-0.4	19.8	-0.4	1.1
Oc1ccc(C[C@H]2CNCCN2CCC23CC4CC(CC(C4)C2)C3)cc1	1.2	6.1	24.3	0.8	0.4
COC(=O)c1ccccc1NC(=O)Cn1ncc2c(C)n(Cc3ccc(F)cc3)c(C)c2c1=O	-70.7*	-3.5	2.7	-2.9	0.9
Cc1nc(NC(=O)c2ccccc2)sc1C1(C)CC(c2ccccc2F)=NO1 (centres undefined)	-32.8*	-0.1	1.5	-1.7	0.1
O=Cc1c(NCc2ccc(F)cc2)c2ccccc2[nH]c1=O	-36.0*	-8.2	4.2	-8.8	-0.1
COc1ccc(NS(=O)(=O)c2ccc(NC(=O)C3CC3)cc2)cc1	-87.2*	-18.5	12.4	-11.9	-0.4
COc1cccc(NC(=O)COc2cccc(-n3cnnn3)c2)c1	11.6	10.6	0.1	1.9	-0.6
COc1cc(/C=C2\SC(=Nc3ccc(Cl)c(C(=O)O)c3)NC2=O)c(Br)c(Br)c1O	36.4	92.8*	323.6*	21.4	211.8*
O/N=C/c1ccc(OCc2ccccc2)c(Br)c1	-33.5*	3.4	1.7	0.8	-0.6
C/C(=N\Nc1nccnc1Cl)c1ccc(Br)cc1	7.2	-3.0	2.2	-4.1	-2.7
CC(C)NC(=S)N1CCC(Cc2ccccc2)CC1	-2.4	6.9	-0.7	-4.8	-0.4
COc1ccc(C(=O)Nc2ccc3ccccc3c2)cc1	4.1	0.7	6.6	1.8	-0.3
Nc1ccccc1OCCOc1ccccc1N	-3.5	6.1	1.6	3.8	-0.8
CC(C)(C)c1ccc2c(c1)N(CC(=O)O)C(=O)CO2	2.4	4.7	2.6	-7.7	0.5
COc1ccc(CNC(=O)C(C)N2Cc3ccccc3C2=O)cc1 (centres undefined)	-8.7	-1.3	0.7	-1.3	-0.1

Screening results deposited in PubChem by National Center for Advancing Translational Sciences (NCATS).
